Shown are actives, neighbours in structure and some others; about 1.1% of the full set was active somewhere.
CIT2-GFP yeast = alters CIT2-GFP fluorescence in TOR pathway yeast screen; 320,000 tested, 0.065% active; GFP response vs DMSO, % at 10 µM; S. cerevisiae CIT2-GFP strain, flow cytometry, 3 h; 100 means same as DMSO wells;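 active = GFP response relative to DMSO above a set limit, near the screen mean plus 3 SD, cut at about 150% in these data; inconclusive = Fewer than 70 cells measured for a yeast strain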;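 also: ratio of well median GFP fluorescence to mean of DMSO wells on the plate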
RPL19A-GFP yeast = modulators of TOR pathway RPL19A-GFP in S. cerevisiae | 330,000 tested, 0.3% active | percent response vs DMSO, % at 10 µM | S. cerevisiae RPL19A-GFP strain, flow cytometry, 3 h; stronger effect = lower value;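 active = percent response vs DMSO below 50%; inconclusive = fewer than 70 events counted for the yeast strain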;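 also: median channel GFP fluorescence of the barcoded RPL19A-GFP strain; ratio of sample median GFP to plate DMSO average so 100% = DMSO; lower means less RPL19A-GFP as with rapamycin TOR inhibition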
AGP1-GFP MLPCN = yeast TOR pathway AGP1-GFP modulation; S. cerevisiae AGP1-GFP multiplex flow cytometry, 3 h; GFP as percent of DMSO wells; GFP response vs DMSO, % at 10 µM; 320,000 tested, 0.02% active; AID 2066;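 active = GFP response relative to DMSO above a set limit, near screen average plus 3 SD, cut at about 150% in these data; inconclusive = fewer than 70 cells counted for the yeast strain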;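 also: median GFP channel fluorescence of the gated AGP1 strain per well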
VLA-4 inh = inhibition in a human VLA-4 binding assay; P13612; VLA-4 expressing cells, ligand binding flow cytometry; AID 2557; inhibition, % (about 7 µM as worked out from the volumes in the protocol); 330,000 tested, 0.2% active; in the data active = inhibition above about 50%
Target sequence (P13612 whole entry, looked up): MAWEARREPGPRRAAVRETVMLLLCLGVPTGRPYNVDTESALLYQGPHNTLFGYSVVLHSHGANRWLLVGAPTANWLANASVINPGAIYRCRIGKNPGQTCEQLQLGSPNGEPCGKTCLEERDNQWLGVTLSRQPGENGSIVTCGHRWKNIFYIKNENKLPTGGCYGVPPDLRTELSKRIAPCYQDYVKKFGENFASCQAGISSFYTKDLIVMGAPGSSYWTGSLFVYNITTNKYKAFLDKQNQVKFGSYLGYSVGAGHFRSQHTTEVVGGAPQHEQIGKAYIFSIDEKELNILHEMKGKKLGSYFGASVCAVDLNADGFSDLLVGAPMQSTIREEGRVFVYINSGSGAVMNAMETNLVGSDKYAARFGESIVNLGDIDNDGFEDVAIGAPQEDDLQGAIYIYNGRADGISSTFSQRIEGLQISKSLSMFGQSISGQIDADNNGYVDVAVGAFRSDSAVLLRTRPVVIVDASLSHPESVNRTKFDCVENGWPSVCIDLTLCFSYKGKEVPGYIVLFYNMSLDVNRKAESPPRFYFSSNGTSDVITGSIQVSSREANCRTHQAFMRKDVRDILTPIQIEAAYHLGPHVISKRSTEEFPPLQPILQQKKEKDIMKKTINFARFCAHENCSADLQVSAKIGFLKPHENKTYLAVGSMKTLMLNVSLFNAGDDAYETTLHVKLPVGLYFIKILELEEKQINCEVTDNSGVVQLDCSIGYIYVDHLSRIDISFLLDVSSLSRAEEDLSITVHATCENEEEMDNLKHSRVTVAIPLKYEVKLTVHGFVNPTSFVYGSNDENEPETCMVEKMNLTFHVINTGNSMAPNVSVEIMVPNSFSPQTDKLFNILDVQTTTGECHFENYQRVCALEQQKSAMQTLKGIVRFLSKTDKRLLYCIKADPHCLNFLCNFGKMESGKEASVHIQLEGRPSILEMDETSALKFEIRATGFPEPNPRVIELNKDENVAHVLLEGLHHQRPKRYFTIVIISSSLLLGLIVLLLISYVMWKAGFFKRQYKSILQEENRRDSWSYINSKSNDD
LAP4 TOR yeast = modulators of TOR pathway LAP4-GFP in S. cerevisiae. GFP response vs DMSO, % at 10 µM. 320,000 tested, 0.34% active. AID 2023. S. cerevisiae LAP4-GFP multiplex, flow cytometry GFP, 3 h; median GFP as percent of DMSO wells;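 active = GFP response vs DMSO above a set limit, about the screen mean plus 3 SD, cut at about 150% in these data; inconclusive = under 70 cell events counted for the yeast strain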
MEP2-GFP yeast = yeast TOR pathway MEP2-GFP modulation | S. cerevisiae MEP2-GFP strain, flow cytometry GFP, 3 h; 100% = DMSO control level | GFP response vs DMSO, % at 10 µM | 330,000 tested, 0.51% active | AID 2016;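 active = GFP response versus DMSO above a set limit, roughly screen mean plus 3 SD, cut at about 180% in these data; inconclusive = fewer than 70 cells counted for a yeast strain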;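 also: median GFP fluorescence of the barcode-gated MEP2-GFP cells per well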
An asterisk follows results filed as active; i = inactive; ? = inconclusive; . = no result shown; [ ] = remark or other dose.

SMILES	CIT2-GFP yeast	RPL19A-GFP yeast	AGP1-GFP MLPCN	VLA-4 inh	LAP4 TOR yeast	MEP2-GFP yeast
COc1ccc(OCc2nnc(SCC(=O)Nc3ccc(C)cc3)o2)cc1	?	94	20	6	92	195*[may fluoresce violet]
Cc1nnc(SCc2ccc(F)cc2Cl)s1	?	19*[may fluoresce violet]	?	2	88	181*[may fluoresce violet]
N/C(=N/OC(=O)c1ccccc1Cl)c1ncc([N+](=O)[O-])s1	?	70	?	-11	125	741*[may fluoresce violet]
Cn1c(CCC(=O)OCC(=O)NCC(F)(F)F)nc(=O)c2ccccc21	?	19*[may fluoresce violet]	?	1	111	189*[may fluoresce violet]
O=C(CSc1nnc(CNC(=O)c2ccccc2F)o1)NC1CCCCC1	98	99	95	-3	89	99
CCCCCn1c(=O)c2ccccc2n2c(=S)[nH]nc12	97	103	96	7	101	102
O=C(Oc1c(Cl)cc(Cl)c2cccnc12)N1CCOCC1	101	103	109	17	101	97
CCn1c(C)c(C(C)=O)c(N2CCCCC2)nc1=S	96	101	103	17	107	118
O=C(CSc1ccccn1)N/N=C/c1ccccc1[N+](=O)[O-]	107	106	106	-9	98	106
COC(=O)c1ccccc1C(=O)N1CCOCCN(C(=O)c2ccccc2C(=O)OC)CCOCC1	?	31*[may fluoresce violet]	?	2	68	188*[may fluoresce violet]
CCn1c(=O)c2c(nc(SCC(=O)N3CCC(C)CC3)n2C)n(C)c1=O	?	49*[may fluoresce violet]	?	3	81	364*[may fluoresce violet]
CCOC(=O)C1CCCN(CCC(=O)Nc2cc(OC)ccc2OC)C1 (stereo not drawn)	109	114	111	-1	91	109
COc1ccc(NC(=S)N2CCC(c3ccccc3)C2)cc1 (stereo not drawn)	121	104	117	2	132	249*
Cc1ccc(C)c(N=C2NC(=O)CS2)c1	?	43*[may fluoresce violet]	?	-1	87	340*[may fluoresce violet]
Cc1[nH]c2ccccc2c1/C=N/NC(=O)c1cc(-c2ccccc2)n[nH]1	?	46*[may fluoresce violet]	?	-5	77	174
O=C(NC1CCCC1)c1cc(=O)[nH]c2ccccc12	106	104	101	0	94	108
O=C(c1cc(F)ccc1F)N1CCC(N2CCC(C(=O)N3CCCC3)CC2)CC1	?	37*[may fluoresce violet]	14	-5	84	115
Cc1cc(C(=O)CSc2nnc(-c3ccco3)o2)c(C)n1Cc1ccco1	84	93	89	9	94	91
CCc1ccc(C2CC(c3ccco3)=NN2S(C)(=O)=O)cc1 (stereo not drawn)	156*	109	111	i	142	215*
COC(=O)c1sc(-c2ccc(Cl)cc2)cc1NC(=O)COCC(=O)O	82	94	93	4	121	97
CC1CCC(C(C)C)C(OP(=O)(c2ccccc2)C(O)c2ccncc2)C1 (stereo not drawn)	96	92	97	17	103	94
COc1cccc(NC(=O)COC(=O)c2ccccc2C(=O)N(C)c2ccccc2)c1	104	114	121	11	117	112
COc1ccc(S(=O)(=O)N2CCC(C(=O)NC(c3nc4ccccc4[nH]3)C(C)C)CC2)cc1 (stereo not drawn)	86	96	93	-4	100	93
COC(CN(C(=O)CCl)C(C(=O)NC1CCCCC1)c1ccc(Cl)cc1)OC (stereo not drawn)	106	103	105	14	95	101
O=C(CC1SC(=O)N(c2ccccc2)C1=O)Nc1ccccc1 (stereo not drawn)	92	90	89	6	114	113
SMILES	CIT2-GFP yeast	RPL19A-GFP yeast	AGP1-GFP MLPCN	VLA-4 inh	LAP4 TOR yeast	MEP2-GFP yeast
Cc1cc(Cl)ccc1NC(=S)NCC(O)c1ccccc1 (stereo not drawn)	101	103	101	-3	96	108
COc1ccc(N2C(=O)C(Cl)=C(Nc3ccc(OC)cc3OC)C2=O)cc1	79	95	89	10	84	91
Cc1ccc(/C=C2\CCC3=C2OC(N)=C(C#N)C3c2ccc(C)cc2)cc1 (stereo not drawn)	?	71	23	i	114	422*[may fluoresce violet]
O=C(Nc1ccc(-c2n[nH]c(=S)o2)cc1)c1ccccc1Cl	95	97	88	-4	99	103
COc1ccc(OC)c2nc(-c3ccc4c(c3)OCO4)ccc12	85	90	88	8	91	89
CSCCC(NC(=O)c1ccccc1Cl)C(=O)N1CCN(c2ccccn2)CC1 (stereo not drawn)	111	108	105	8	107	103
O=C(NNS(=O)(=O)c1ccc(Cl)cc1)c1cnn(-c2ccccc2)c1-n1cccc1	100	99	106	-2	98	99
CC(=O)c1ccc2noc(-c3cccc(F)c3)c2c1	?	59	19	-2	68	193*[may fluoresce violet]
CC(=O)NC(c1ccc(C)cc1)c1cc(Cl)c2cccnc2c1O (stereo not drawn)	100	97	98	-2	97	104
Cc1cccc(C)c1OCc1cc(C(=O)N2CCN(c3ccc(F)cc3)CC2)no1	109	105	103	-4	94	105
CCN1C(=O)/C(=C\N(C)C)c2ccccc21	88	95	98	15	98	98
CCOC(=O)c1[nH]c2ccccc2c1N=CN(CC)CC	?	40*[may fluoresce violet]	.	3	88	556*[may fluoresce violet]
N=c1c(C(=O)NCC2CCCO2)cc2c(=O)n3ccccc3nc2n1Cc1cccnc1 (stereo not drawn)	?	14*[may fluoresce violet]	?	-1	?	?
CCOc1ccc(NC(=O)c2ccc3c(c2)OCCO3)cc1S(=O)(=O)N(CC)CC	103	99	97	0	93	93
CCCCCCOC(=O)C(C#N)c1nc2ccccc2nc1N1CCN(CC)CC1 (stereo not drawn)	?	46*[may fluoresce violet]	.	0	97	523*[may fluoresce violet]
COc1cc(C(=O)NC(=S)Nc2nc(-c3ccc(F)cc3)cs2)cc(OC)c1OC	164*[may fluoresce green]	93	121	-10	107	109
COc1ccc(CCNC(=O)c2cc(C)oc2C)cc1	102	100	98	11	107	97
CCCCN(C)C(=O)CC(NS(=O)(=O)c1ccc(NC(C)=O)cc1)C(C)C (stereo not drawn)	?	94	25	3	78	253*[may fluoresce violet]
COc1ccc(-n2nc(C(=O)NCC(=O)Nc3cccc(Cl)c3)c3ccccc3c2=O)cc1	97	102	94	15	88	98
Cn1nnc(NC(=S)NC(=O)c2cc(Cl)ccc2Cl)n1	94	97	90	9	121	103

Bioassay records deposited in PubChem BioAssay by NMMLSC.
